Experimental data from PubChem BioAssay AID493194 (Broad Institute, 2011).
Results with a measured potency or affinity are listed apart. Inconclusive results are not listed. Active and inactive are the calls of the source.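 Rule for the calls: active = a valid curve of falling signal whose half-effect concentration is at most ten times the top tested dose; inconclusive = flat curve at 30 to 70% inhibition, or poor fit; inactive = signal rise, flat within 30%, or potency beyond limit.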

The molecules below were run against Scavenger receptor class B member 1 (Mus musculus) (UniProt Q61009) (assay: inhibitors of SR-BI mediated HDL lipid uptake, dose response, ldlA[mSR-BI] cells, fluorescence, cherry pick (AID 493194;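 note: CHO cells lacking LDL receptor and overexpressing mouse SR-BI; cellular uptake of fluorescently labeled HDL measured as cell fluorescence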)). Conditions: CHO ldlA[mSR-BI] DiI-HDL uptake fluorescence, 3 h; series mostly up to 35 µM.
Chain of Scavenger receptor class B member 1 (Mus musculus) (Q61009 whole entry, looked up): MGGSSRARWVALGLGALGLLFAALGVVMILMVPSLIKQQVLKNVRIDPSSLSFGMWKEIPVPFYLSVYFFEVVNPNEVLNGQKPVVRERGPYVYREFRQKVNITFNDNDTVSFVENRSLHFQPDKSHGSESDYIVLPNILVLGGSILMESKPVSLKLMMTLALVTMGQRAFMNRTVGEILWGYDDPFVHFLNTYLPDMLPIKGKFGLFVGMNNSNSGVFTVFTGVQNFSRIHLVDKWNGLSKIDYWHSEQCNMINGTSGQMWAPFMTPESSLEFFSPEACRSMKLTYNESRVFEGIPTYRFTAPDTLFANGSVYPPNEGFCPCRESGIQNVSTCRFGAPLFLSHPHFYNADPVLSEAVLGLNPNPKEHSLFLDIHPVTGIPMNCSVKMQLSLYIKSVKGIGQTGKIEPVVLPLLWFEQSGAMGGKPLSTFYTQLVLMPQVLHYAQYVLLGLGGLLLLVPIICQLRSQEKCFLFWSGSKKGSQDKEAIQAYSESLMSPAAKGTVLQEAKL

Question: Which outcome does the source give for CC(=O)c1ccc(-c2ccc(C(=O)Nc3nc(C)c(C(C)=O)s3)o2)cc1 here?
Answer: inactive

Question: How did the outcome turn out when Cc1ccc(-c2csc(N3CCN(c4ccc5nc(-c6ccncc6)n(CCN6CCCCC6)c5c4)CC3)n2)cc1 was run?
Answer: inactive

Question: COc1ccc(C2C(C#N)=C(N)N(c3ccccc3C#N)C3=C2C(=O)CCC3)cc1CN1CCCC1 (stereo not drawn) was tested. Which outcome did it give?
Answer: inactive

Question: How did the outcome turn out when CCC(C)n1ncn(-c2ccc(N3CCN(c4ccc(OCC5COC(Cn6cncn6)(c6ccc(Cl)cc6Cl)O5)cc4)CC3)cc2)c1=O (stereo not drawn) was run?
Answer: inactive

Question: Which outcome does the source give for COc1ccc2c(c1)-c1c(sn(-c3ccc(OC)c(OC)c3)c1=S)C(C)(C)N2 here?
Answer: inactive

Question: With CN(C(=O)COC(=O)c1c[nH]c(=O)[nH]c1=O)C1CCCCC1 as the molecule, how does the outcome read?
Answer: inactive

Question: Which outcome does the source give for Cc1ccc(S(=O)(=O)NCc2ccc(C(=O)NCCc3ccc(S(N)(=O)=O)cc3)cc2)cc1 here?
Answer: inactive

Question: Which outcome does the source give for C=CCN(CC=C)C(=O)COn1nnc2ccc(S(=O)(=O)N3CCOCC3)cc21 here?
Answer: inactive

Question: With COc1ccc(OC)c2[nH]c(C(=O)N3CCC(C(=O)O)CC3)cc12 as the molecule, how does the outcome read?
Answer: inactive

Question: For COc1ccc(C2/C=C\CN(S(=O)(=O)c3ccc(-c4ccccc4)cc3)CC(=O)N2Cc2ccc(F)cc2)cc1 (stereo not drawn), which outcome is on record?
Answer: inactive

Question: How did the outcome turn out when COc1cccc2c1cc1c(=O)n(CC(=O)N3CCN(c4cccc(C)c4C)CC3)nc(C)n12 was run?
Answer: inactive

Question: CN(C(=O)COC(=O)c1c2c(nc3ccccc13)/C(=C/c1cccc([N+](=O)[O-])c1)CCC2)C1CCS(=O)(=O)C1 (stereo not drawn) was tested. Which outcome did it give?
Answer: inactive

Question: For O=C(/C=C/c1ccco1)Nc1cccc(NC(=O)/C=C/c2ccco2)n1, which outcome is on record?
Answer: inactive

Question: CCC(C)c1ccccc1N1CC(C(=O)N2CCN(S(=O)(=O)c3ccccc3Br)CC2)CC1=O (stereo not drawn) was tested. Which outcome did it give?
Answer: inactive

Question: How did the outcome turn out when CCC(C)NC(=O)Cn1cc(S(=O)(=O)N2CCN(c3ccccc3F)CC2)c2ccccc2c1=O (stereo not drawn) was run?
Answer: inactive

Question: CCCc1cc(-c2[nH]ncc2-c2ccc(C(=O)OCC)o2)c(O)cc1O was tested. Which outcome did it give?
Answer: inactive

Question: With COc1ccc(C2/C=C\CN(S(=O)(=O)c3ccc(C)cc3)CC(=O)N2Cc2cccc(F)c2)cc1 (stereo not drawn) as the molecule, how does the outcome read?
Answer: inactive

Question: For Cc1ccc(S(=O)(=O)N2CCC(C(=O)NNC(=O)c3cccnc3)CC2)cc1, which outcome is on record?
Answer: inactive

Question: With CN(Cc1cc(Cl)cc(Cl)c1O)Cc1c(O)ccc2ccccc12 as the molecule, how does the outcome read?
Answer: inactive

Question: O=C(Nc1cccc(S(=O)(=O)N2CCOCC2)c1)C1CCN(S(=O)(=O)c2ccccc2)CC1 was tested. Which outcome did it give?
Answer: inactive

Question: For Oc1ccc(/C=C/c2nc(-c3ccccc3O)n(-c3ccccc3)n2)cc1, which outcome is on record?
Answer: inactive

Question: Which outcome does the source give for Cc1cc(C)cc(N2CN=C3SCC(=O)N3C2)c1 here?
Answer: inactive

Question: Which outcome does the source give for COc1ccc(-c2nc(CN3CCN(c4ncnc5ccccc45)CC3)c(C)o2)c(OC)c1 here?
Answer: inactive

Question: With CCOc1ccc(OCCSc2nc3ccccc3n2CC(=O)O)cc1 as the molecule, how does the outcome read?
Answer: inactive

Question: For CCOCCOC(=O)c1[nH]c2c(c1C)C(=O)CC(c1cccs1)C2 (stereo not drawn), which outcome is on record?
Answer: inactive

Question: COc1ccc(C2/C=C\CN(S(=O)(=O)c3ccc(C)cc3)CC(=O)N2Cc2ccc(F)cc2)cc1 (stereo not drawn) was tested. Which outcome did it give?
Answer: inactive

Question: How did the outcome turn out when CC1CCCCC1NC(=O)C1CCN(C(=O)c2sccc2-n2cccc2)CC1 (stereo not drawn) was run?
Answer: inactive

Question: COc1ccc(NC(=O)N2CCN(c3nc(-c4cccc(OC)c4)cs3)CC2)cc1 was tested. Which outcome did it give?
Answer: inactive

Question: For Cc1cccc(N2CCN(C(=O)COc3ccc4c(C)cc(=O)oc4c3C)CC2)c1C, which outcome is on record?
Answer: inactive

Question: For Cc1ccc(OCc2cc(C(=O)N3CCCC(O)C3)no2)cn1 (stereo not drawn), which outcome is on record?
Answer: inactive

Question: Which outcome does the source give for CC(=O)Nc1ccc(S(=O)(=O)N2CCC(C(=O)NCCC(=O)NCc3ccccc3)CC2)cc1 here?
Answer: inactive

Question: Which outcome does the source give for CCCCC(c1nnnn1CC1CCCO1)N1CCN(c2cc(Cl)ccc2C)CC1 (stereo not drawn) here?
Answer: inactive

Question: Which outcome does the source give for CCOC(=O)C1CCN(C(=O)Cn2nc(C)n3nc(-c4ccc(OC)cc4)cc3c2=O)CC1 here?
Answer: inactive

Question: How did the outcome turn out when COc1ccc(-c2cc(C(F)(F)F)nc(SCCC(=O)N3CCN4CCCC4C3)n2)cc1 (stereo not drawn) was run?
Answer: inactive

Question: How did the outcome turn out when Cc1sc(NC(=O)c2cccc([N+](=O)[O-])c2)c(C(N)=O)c1-c1ccc(C(C)(C)C)cc1 was run?
Answer: inactive

Question: Which outcome does the source give for CC1CN(c2oc(COc3ccc(Cl)cc3Cl)nc2C#N)CC(C)O1 (stereo not drawn) here?
Answer: inactive

Question: With CCOC(=O)C1=CN(c2cccc(F)c2)C=C(C(=O)OCC)C1c1cc(OC)c(O)c([N+](=O)[O-])c1 as the molecule, how does the outcome read?
Answer: inactive

Question: For O=C(O)c1cc(N2C(=O)C=CC2=O)cc(N2C(=O)C=CC2=O)c1, which outcome is on record?
Answer: inactive
